Test results published in PubChem BioAssay.
Calls of active or inactive are those of the source. Unless noted, no rule for the calls is given here.

Key:
[1] = HepG2 liver cancer cell viability effects, profiling panel, resazurin fluorescence, 24 h, PK04 Diversity Set (AID 1172); settings: higher = more signal; also: test concentration not given here
[2] = basal S. cerevisiae growth modulation, no modifier, primary screen, OD600, strain BY4716, 24 h, basal condition (AID 1173); settings: OD600, 24 h, higher = more signal, called active from +8 up or from −8 down
[3] = MM1S myeloma cell viability, profiling panel, resazurin fluorescence, basal, 24 h, PK04 Diversity Set (AID 1174); settings: higher = more signal, called active from +8 up or from −8 down;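 also: MM1S multiple myeloma cell line; test concentration not given here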
[4] = target: Dihydroorotate dehydrogenase (quinone), mitochondrial (Plasmodium falciparum (isolate 3D7)) (UniProt Q08210); assay: PfDHODH enzyme inhibitors, primary screen, biochemical, C-terminal His tag, absorbance 600 nm (AID 1175); settings: DCIP absorbance 600 nm, higher = more signal, called active from +8 up or from −8 down;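 also: recombinant parasite enzyme with a five histidine tag at its C terminus; test concentration not given here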
[5] = P. aeruginosa biofilm formation inhibitors, primary screen, strain PAO1, LB-PBS medium, absorbance 600 nm (AID 1176); also: test concentration not given here; settings: P. aeruginosa PAO1 growth/biofilm, A600, 12 h; higher = more signal
[6] = S. cerevisiae RM11-1a growth modifiers, primary screen, strain RM11-1a, OD600, basal, 24 h (AID 1177); settings: OD600, 24 h, higher = more signal, called active from +8 up or from −8 down;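 also: cultures grown under basal conditions with no added stressor; test concentration not given here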
[7] = E. coli acrAB mutant growth effects, primary screen, E. coli filamentation inducers, strain DRC39, OD650, 24 h (AID 1178); settings: higher = more signal, called active from +8 up or from −8 down;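 also: growth measured as culture turbidity by optical density at 650 nm; test concentration not given here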
[8] = E. coli acrAB mutant growth effects, primary screen, E. coli filamentation inducers, strain DRC39, OD650, 48 h (AID 1179);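 also: screen aims at cell division blockers that make cells filament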; settings: E. coli DRC39 delta-acrAB growth, higher = more signal, called active from +8 up or from −8 down
[9] = RPMI8226 myeloma cell viability, profiling panel, resazurin fluorescence, basal, 24 h, PK04 Diversity Set (AID 1180); settings: higher = more signal;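 also: RPMI8826 multiple myeloma cell line at 5000 cells per well; test concentration not given here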
[10] = target: E3 ubiquitin-protein ligase XIAP (Homo sapiens) (UniProt P98170); assay: XIAP binders, primary screen, biophysical, small-molecule microarray, fluorescence 635 nm (AID 1181); settings: small-molecule microarray binding, higher = more signal;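 also: score merges 667 nm emission and signal to noise over triplicate slides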
Sequence of E3 ubiquitin-protein ligase XIAP (Homo sapiens) (P98170 whole entry, looked up): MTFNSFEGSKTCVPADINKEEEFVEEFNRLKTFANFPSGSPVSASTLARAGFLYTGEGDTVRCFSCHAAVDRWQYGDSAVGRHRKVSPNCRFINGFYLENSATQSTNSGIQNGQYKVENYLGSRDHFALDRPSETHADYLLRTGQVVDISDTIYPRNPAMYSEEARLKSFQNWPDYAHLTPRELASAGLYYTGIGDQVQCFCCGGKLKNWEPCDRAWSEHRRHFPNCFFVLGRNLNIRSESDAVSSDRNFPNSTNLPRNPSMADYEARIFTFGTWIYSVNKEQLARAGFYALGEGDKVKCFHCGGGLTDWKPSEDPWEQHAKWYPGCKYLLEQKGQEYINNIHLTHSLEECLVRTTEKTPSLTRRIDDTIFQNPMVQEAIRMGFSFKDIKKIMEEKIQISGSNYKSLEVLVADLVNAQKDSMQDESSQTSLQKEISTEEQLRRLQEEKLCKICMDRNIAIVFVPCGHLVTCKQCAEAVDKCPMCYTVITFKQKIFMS

Sequence of Dihydroorotate dehydrogenase (quinone), mitochondrial (Plasmodium falciparum (isolate 3D7)) (Q08210 whole entry, looked up): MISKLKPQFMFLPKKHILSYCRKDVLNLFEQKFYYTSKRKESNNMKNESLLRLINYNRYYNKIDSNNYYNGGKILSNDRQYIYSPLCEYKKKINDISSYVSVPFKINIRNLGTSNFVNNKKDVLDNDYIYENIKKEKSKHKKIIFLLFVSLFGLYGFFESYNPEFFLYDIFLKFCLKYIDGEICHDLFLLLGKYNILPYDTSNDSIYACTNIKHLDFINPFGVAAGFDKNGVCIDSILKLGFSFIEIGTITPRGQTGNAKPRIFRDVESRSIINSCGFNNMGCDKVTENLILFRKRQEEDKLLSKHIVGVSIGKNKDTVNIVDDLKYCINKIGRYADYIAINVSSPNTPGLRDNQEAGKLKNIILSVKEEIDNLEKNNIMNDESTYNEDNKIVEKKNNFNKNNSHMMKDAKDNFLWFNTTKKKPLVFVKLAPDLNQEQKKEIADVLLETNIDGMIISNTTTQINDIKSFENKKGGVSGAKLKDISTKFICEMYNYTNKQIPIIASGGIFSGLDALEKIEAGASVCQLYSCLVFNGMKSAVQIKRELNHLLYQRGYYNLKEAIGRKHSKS

Row | Structure (SMILES) | z-score [1] | z-score [2] | z-score [3] | composite z-score [4] | z-score [5] | z-score [6] | z-score [7] | z-score [8] | z-score [9] | composite z-score [10]
1 | C=C(C)[C@@H]1CC=C(C(O)C2C=CC3C(=O)N(c4ccccc4)C(=O)C3N2Nc2ccc(C#N)cc2)CC1 (stereo not given in full) | -1.12 | -0.111 (inactive) | -0.591 (inactive) | 0.0143 (inactive) | 1.8 (inactive) | 0.556 (inactive) | -0.688 (inactive) | -0.906 (inactive) | 0.0852 | 0.169
2 | Cc1ccc(C(C)CC(O)C2C=CC3C(=O)N(c4ccccc4)C(=O)C3N2Nc2ccc(C#N)cc2)o1 (stereo not given) | -0.793 | -17.1 (active) | -3.76 (inactive) | -1.79 (inactive) | 0.0616 (inactive) | -20.8 (active) | 0.431 (inactive) | 1.14 (inactive) | -5.62 | 0.0204
3 | COCCOC(=O)N1C(=O)[C@@]2(c3cc(C#CCNC(N)=O)ccc31)[C@H](c1ccc(OCCO)cc1)N1[C@H](c3ccccc3)[C@H](c3ccccc3)OC(=O)[C@H]1[C@@H]2C(N)=O | -0.373 | 1.19 (inactive) | 0.421 (inactive) | -0.0174 (inactive) | 0.858 (inactive) | 2.4 (inactive) | 0.146 (inactive) | 0.384 (inactive) | 0.637 | -0.0414
4 | COc1cc(NN2C(C(O)C3CCCCC3)C=CC3C(=O)N(c4ccccc4)C(=O)C32)cc(OC)c1OC (stereo not given) | -1.64 | 1.2 (inactive) | -1.62 (inactive) | -0.0779 (inactive) | 0.698 (inactive) | 0.135 (inactive) | -0.0089 (inactive) | -0.545 (inactive) | -1.67 | 0.337
5 | COC(=O)C(CC#Cc1ccc2c(c1)[C@]1(C(=O)N2)[C@H](C(=O)Nc2nc3ccccc3s2)[C@H]2C(=O)O[C@H](c3ccccc3)[C@H](c3ccccc3)N2[C@@H]1c1ccc(OCCO)cc1)C(=O)OC | 0.885 | -0.0399 (inactive) | 0.973 (inactive) | -3.07 (inactive) | 3.52 (inactive) | -0.367 (inactive) | 0.776 (inactive) | 1.42 (inactive) | -2.38 | -0.0391
6 | CN1C=C(C(=O)OCCS(C)(=O)=O)C(C(=O)OCCS(C)(=O)=O)=CC(c2ccc(CO)cc2)=CC1c1cccs1 (stereo not given) | 0.0449 | -3.66 (inactive) | -0.727 (inactive) | -0.927 (inactive) | -0.566 (inactive) | -0.363 (inactive) | 0.0198 (inactive) | -0.0834 (inactive) | 0.0779 | 0.246
7 | CCCCCN1CC=CC23O[C@@H]4C=CCOC(=O)[C@@H]4[C@H]2C(=O)N(CCO)[C@@H]3C1=O (stereo not given in full) | 0.815 | 0.201 (inactive) | 0.0974 (inactive) | -0.693 (inactive) | 0.398 (inactive) | -0.454 (inactive) | -0.0666 (inactive) | -0.193 (inactive) | 0.229 | 0.307
8 | CN1C(=O)C2C=CC(C(O)c3cc(C(F)(F)F)cc(C(F)(F)F)c3)N(NC(=O)OC(C)(C)C)C2C1=O (stereo not given) | -0.725 | -0.752 (inactive) | -0.117 (inactive) | -0.251 (inactive) | -0.379 (inactive) | 0.215 (inactive) | -0.676 (inactive) | -1.22 (inactive) | 0.349 | 0.394
9 | O=C1C2C=CC(C(O)c3ccc(I)cc3)N(Nc3ccccc3)C2C(=O)N1c1ccccc1 (stereo not given) | -1.04 | -2.16 (inactive) | -1.38 (inactive) | 0.45 (inactive) | 1.58 (inactive) | -0.208 (inactive) | -1.07 (inactive) | -0.28 (inactive) | -0.312 | 0.162
10 | CCCC=C(CCC)[C@@H](NC(=O)CCc1ccccc1)c1ccc(C(F)(F)F)cc1 | 0.561 | -0.357 (inactive) | -0.407 (inactive) | -1.39 (inactive) | 0.0944 (inactive) | 0.439 (inactive) | 0.0152 (inactive) | -0.0054 (inactive) | -0.581 | 0.0734
11 | CC(C)C[C@@H]1NC(=O)[C@@]23C(=O)N[C@@H](Cc4ccccc4)C2[C@H](C)[C@@]2(C)O[C@H]2C3/C=C/C/C=C\CNC(=O)[C@@H](C)NC1=O (stereo not given in full) | 0.833 | -0.68 (inactive) | 1.33 (inactive) | -0.401 (inactive) | -0.131 (inactive) | -1.08 (inactive) | 1.65 (inactive) | 0.209 (inactive) | 1.01 | -0.116
12 | COc1ccc(C(=O)Nc2cccc(CN3C(=O)[C@@]4(O[C@@H](CC(=O)N(CCO)Cc5ccccc5)[C@H]([Si](C)(C)c5ccc(OC)cc5)[C@H]4C)c4ccccc43)c2)cc1 | -0.0246 | 0.062 (inactive) | -2.3 (inactive) | -2.25 (inactive) | 0.711 (inactive) | 0.621 (inactive) | 0.289 (inactive) | 0.45 (inactive) | -2.67 | -0.0365
13 | C=C(COC)/C(=C/C[C@H](OC(C)=O)c1cccc(OCCO)c1)c1cnc2ccccc2c1 | -0.0054 | 1.02 (inactive) | -0.496 (inactive) | -6.23 (inactive) | 0.0721 (inactive) | 1.56 (inactive) | -0.901 (inactive) | -0.856 (inactive) | -0.58 | -0.0749
14 | C=C(/C(=C/C[C@H](OC(=O)c1ccncc1)c1cccc(OCCO)c1)c1cnc2ccccc2c1)C(C)C | -0.982 | -18.5 (active) | -1.09 (inactive) | -25.3 (active) | 0.285 (inactive) | -22.1 (active) | 0.116 (inactive) | -0.147 (inactive) | -0.911 | 0.329
15 | CC(C)[Si]1(C(C)C)OCc2cc(-c3ccc(-c4ccc(Cl)c(Cl)c4)o3)nc(CCc3ccccc3)c21 | 0.822 | -3.49 (inactive) | -1.64 (inactive) | 0.393 (inactive) | 0.149 (inactive) | -0.302 (inactive) | 1.46 (inactive) | 0.643 (inactive) | -0.0096 | -0.185
16 | [N-]=[N+]=NCc1ccccc1[C@@H]1OC(c2ccc(OCCCO)cc2)=N[C@]1(Cc1ccccc1N=[N+]=[N-])C(=O)NCCN1CCOCC1 | -0.591 | -2.33 (inactive) | 0.0903 (inactive) | -0.549 (inactive) | 0.385 (inactive) | -0.186 (inactive) | 0.191 (inactive) | -0.215 (inactive) | -0.846 | -0.0826
17 | COC(=O)C1N=C(c2ccc(OCCCO)cc2)N(c2ccccc2)O1 (stereo not given) | 0.863 | -1.41 (inactive) | -0.279 (inactive) | -1.24 (inactive) | -1.1 (inactive) | 0.061 (inactive) | 0.642 (inactive) | -0.0518 (inactive) | 1.22 | -0.0118
18 | CN1C(=O)C2C=CC(C(O)c3ccc(I)cc3)N(Nc3ccccc3)C2C1=O (stereo not given) | -1.25 | -0.245 (inactive) | -0.994 (inactive) | -0.359 (inactive) | 0.683 (inactive) | -0.0359 (inactive) | -1.28 (inactive) | -1.4 (inactive) | -1.37 | 0.114
19 | CCOC(=O)C1=C[C@@H](c2ccccc2)N(S(=O)(=O)c2ccc(C)cc2)[C@H]1c1ccccc1 | -0.443 | 0.779 (inactive) | -1.38 (inactive) | -0.629 (inactive) | 0.878 (inactive) | 0.398 (inactive) | -0.86 (inactive) | -0.605 (inactive) | -0.549 | 0.125
20 | CCN(CC)c1ccc(N2CC=CC34O[C@@H]5/C=C\CCC(C)OC(=O)C5[C@H]3C(=O)N(C(C)CO)[C@@H]4C2=O)cc1 (stereo not given in full) | 0.958 | -0.893 (inactive) | 0.259 (inactive) | 0.881 (inactive) | -1.28 (inactive) | 0.507 (inactive) | 0.966 (inactive) | 1.39 (inactive) | 0.0809 | 0.0727
21 | CCCCC(=O)N(CCN1CCOCC1)[C@@H]1CC(C(=O)NCCO)=C[C@H](Oc2c(I)cc(CO)cc2OC)[C@H]1O | 0.246 | -1.23 (inactive) | 0.0671 (inactive) | 0.229 (inactive) | 0.118 (inactive) | 0.615 (inactive) | 1.34 (inactive) | 1.15 (inactive) | 0.29 | -0.22
22 | COCC(=C=CC[C@@H](O)c1cccc(OCCO)c1)CCO | -0.161 | -0.773 (inactive) | -0.0845 (inactive) | -2.07 (inactive) | -0.59 (inactive) | -0.357 (inactive) | 0.583 (inactive) | 0.464 (inactive) | -0.0794 | -0.241
23 | COc1ccc(C#Cc2ccc3c(c2)[C@]2(C(=O)N3)[C@H](C(=O)Nc3nc4ccccc4s3)[C@H]3C(=O)O[C@H](c4ccccc4)[C@H](c4ccccc4)N3[C@@H]2c2ccccc2OCCO)cc1 | 0.154 | 1.08 (inactive) | 0.303 (inactive) | -5.43 (inactive) | 2.69 (inactive) | 1.66 (inactive) | 0.82 (inactive) | 0.413 (inactive) | 1.5 | 0.0507
24 | CCc1cccc(NC(=O)O[C@H]2[C@H](OC(=O)Nc3ccccc3)[C@H](OC(=O)Nc3ccccc3)[C@@H](OC)O[C@@H]2CO)c1 | -3.47 | 0.885 (inactive) | -4.46 (inactive) | 0.0661 (inactive) | 1.78 (inactive) | 1.12 (inactive) | 0.0415 (inactive) | 0.0166 (inactive) | -6.11 | 0.306
25 | CC(C)C(=C=CC[C@@H](O)c1cccc(OCCO)c1)C[C@@H](O)c1ccccn1 | 0.828 | -1.02 (inactive) | 0.642 (inactive) | -6.55 (inactive) | -0.0342 (inactive) | 0.488 (inactive) | 0.267 (inactive) | -0.158 (inactive) | 0.463 | 0.127
26 | COc1ccc([Si](C)(C)[C@H]2[C@H](CC(=O)N3Cc4ccccc4C[C@H]3CO)O[C@@]3(C(=O)N(Cc4ccc(N5C(=O)c6cccc7cccc5c67)cc4)c4ccccc43)[C@@H]2C)cc1 | 0.716 | 0.21 (inactive) | -2 (inactive) | -0.934 (inactive) | 1.13 (inactive) | 1.77 (inactive) | 0.929 (inactive) | 0.472 (inactive) | -0.737 | -0.063
